Test: qHTS drug screen for cell cycle checkpoint inhibitors in PARPi-resistant BRCA-mutant ovarian cancer cell lines. (AID 1963452)
Details: PEO1/OlaR viability, CellTiter-Glo luminescence, 96 h; measured here: PEO1 parental Z-AUC; stronger effect = lower value
Summary of the method: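 PEO1, PEO4 and PEO1/OlaR ovarian cancer cells, 600 per well, exposed 96 h at 37C to a dilution series. Viability read by CellTiter-Glo luminescence, normalized to DMSO and empty wells; activity summarized as Z-AUC.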

Row | SMILES | Z-AUC
1 | Cc1ccn(-c2ccc(-c3ncco3)cc2)c(=O)c1-c1ccc2nc(N)ncc2c1 | 0.788
2 | Oc1ccc(C2=Cc3ccc(O)cc3OC2)cc1 | -0.782
3 | COc1ccc(Cc2ccc(NC(N)=O)cc2)cc1-c1cccc(Cl)c1 | -0.098
4 | COc1ccc2cc(-c3nc(-c4ccc(S(C)=O)cc4)[nH]c3-c3ccncc3)ccc2c1 (stereo unspecified) | -0.107
5 | COc1cc(NC(=O)c2ccc(-c3ccc(Cl)cc3)o2)cc(OC)c1 | -0.389
6 | CN[C@@H](C)C(=O)N[C@H]1CN(C(=O)CC(C)C)CC[C@H]2CC[C@@H](C(=O)NC(c3ccccc3)c3ccccc3)N2C1=O | 0.371
7 | C[C@H](NC(=O)c1sccc1OCc1ccc(Cl)cc1)c1ccccc1 | -0.143
8 | O=C(O)C(O)Cc1ccc(O)c(O)c1 (stereo unspecified) | 1.05
9 | N#CC1(c2ccc(NC(=O)c3cccnc3NCc3ccncc3)cc2)CCCC1 | 1.37
10 | CC(C)(C)NC(=O)Nc1cccc(Nc2ncc(F)c(NC(C)(C)CO)n2)c1 | -1.21
11 | CCCCCNC(=O)N1CCC(CN(Cc2ccc(Cl)cc2)Cc2ccc([N+](=O)[O-])s2)C1 (stereo unspecified) | 0.128
12 | COc1cccc(-c2cc(=O)c3ccccc3o2)c1N | -0.47
13 | O=C(NCc1ccccc1)c1csc(Nc2ccncn2)n1 | 0.117
14 | Clc1cc(Cl)cc(CNc2ncncc2-c2ccc3c(c2)OCO3)c1 | -0.24
15 | CO[C@@H](C(=O)N1Cc2[nH]nc(NC(=O)c3ccc(N4CCN(C)CC4)cc3)c2C1)c1ccccc1 | 0.272
16 | Cc1c(NC(=O)c2ccc(C(C)(C)C)cc2)cccc1-c1cn(C)c(=O)c(Nc2ccc(C(=O)N3CCOCC3)cc2)n1 | 0.745

From PubChem BioAssay (NCATS)
